Assay results taken from PubChem BioAssay (NCI).
The panel holds about 83,000 compounds, 20% with a hit somewhere; the sample as a whole holds those more often.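 Values shown are percent growth following 48 h exposure of cells in 96-well plates to a single concentration of compound; below 10 was considered active.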 Values without a mark were called inactive. The source made the active and inactive calls.

Tests used:
Assay in all cases: NCI-60 one-dose screen, 48 h (100 = growth as untreated, 0 = no growth, -100 = all killed)
Details in all cases: 10 µM unless noted
HCT-15 colon = tested on: HCT-15 colon
HT29 colon = tested on: HT29 colon
SNB-75 CNS = tested on: SNB-75 CNS
SNB-19 CNS = tested on: SNB-19 CNS
U251 CNS = tested on: U251 CNS
PC-3 prostate = tested on: PC-3 prostate
SK-MEL-5 melanoma = tested on: SK-MEL-5 melanoma
LOX IMVI melanoma = tested on: LOX IMVI melanoma
SK-MEL-28 melanoma = tested on: SK-MEL-28 melanoma
SK-MEL-2 melanoma = tested on: SK-MEL-2 melanoma
EKVX NSCLC = tested on: EKVX NSCLC
SN12C renal = tested on: SN12C renal
UO-31 renal = tested on: UO-31 renal
TK-10 renal = tested on: TK-10 renal
ACHN renal = tested on: ACHN renal
A498 renal = tested on: A498 renal
CCRF-CEM leukemia = tested on: CCRF-CEM leukemia
MOLT-4 leukemia = tested on: MOLT-4 leukemia
CAKI-1 renal = tested on: CAKI-1 renal

Structure (SMILES)	growth (HCT-15 colon)	growth (HT29 colon)	growth (SNB-75 CNS)	growth (SNB-19 CNS)	growth (U251 CNS)	growth (PC-3 prostate)	growth (SK-MEL-5 melanoma)	growth (LOX IMVI melanoma)	growth (SK-MEL-28 melanoma)	growth (SK-MEL-2 melanoma)	growth (EKVX NSCLC)	growth (SN12C renal)	growth (UO-31 renal)	growth (TK-10 renal)	growth (ACHN renal)	growth (A498 renal)	growth (CCRF-CEM leukemia)	growth (MOLT-4 leukemia)	growth (CAKI-1 renal)
Cc1cc(Cl)nc(N(CCNc2ccnc3cc(Cl)ccc23)Cc2ccco2)n1	35.7%	30.3%	81.5%	37.9%	17.9%	34.1%	42.9%	22.5%	3.02% (active)	55.8%	63.6%	33.5%	-33.5% (active)	64%	17.7%	70.2%	8.24% (active)	6.36% (active)	–
Cn1cc(-c2csc(-c3cn(CCCN4CCCCC4)c4ccccc34)n2)c2cccnc21	-78.2% (active)	-87.7% (active)	49.3%	-65.6% (active)	-90.5% (active)	-55.7% (active)	-98.5% (active)	-71.9% (active)	-82.6% (active)	101%	70.8%	-70.9% (active)	-90.2% (active)	-84.3% (active)	-97.4% (active)	82.6%	-27.9% (active)	-50.5% (active)	–
Cc1cc(N(CCCNc2ccnc3cc(Cl)ccc23)Cc2ccco2)nc(N2CCN(C)CC2)n1	16.9%	12.4%	68.7%	58.2%	28.6%	51.5%	-42.6% (active)	0.725% (active)	-75.2% (active)	70.7%	66.1%	50.5%	47.5%	117%	18.6%	72.2%	43.4%	37.6%	–
COc1ccc(C2C(C#N)=C(N)Oc3c2sc2c(F)cccc32)cc1 (stereo not drawn)	24.4%	7.77% (active)	3.73% (active)	22.8%	24.2%	15.7%	22.5%	29.9%	60.5%	19.8%	50.3%	39.7%	37.6%	56.6%	42.9%	41.4%	14.9%	8.8% (active)	–
CCCCCCCN(CCCCCCC)C(=N)c1ccnc2ccccc12	-72.1% (active)	-50.2% (active)	-68.3% (active)	-51.1% (active)	-87.5% (active)	-22.4% (active)	-98.3% (active)	-94.4% (active)	-74.1% (active)	-46.5% (active)	-15.6% (active)	-42% (active)	-62.5% (active)	14.9%	-81.9% (active)	-17.2% (active)	–	-16.5% (active)	3.85% (active)
Cc1cc(N2CCCCC2)nc(N(CCCNc2ccnc3cc(Cl)ccc23)Cc2ccco2)n1	11.3%	2.02% (active)	54.3%	27.4%	24.7%	2.61% (active)	-91.8% (active)	-34.7% (active)	-23.5% (active)	44.8%	39.4%	36.3%	15.6%	63.2%	38.8%	46.5%	19.5%	6.82% (active)	–
CC/C=C\C[C@H]1CC=C2C(=O)C=C[C@@H]2CC=CCCCC(=O)O[C@@H](CCCCC)CC=C2C(=O)C=C[C@@H]2CC=CCCCC(=O)O[C@@H](CCCCC)CC=C2C(=O)C=C[C@@H]2CC=CCCCC(=O)O[C@@H](CCCCC)CC=C2C(=O)C=C[C@@H]2CC=CCCCC(=O)O1	47.1% [7.9 µM]	2.5% [7.9 µM] (active)	65.2% [7.9 µM]	25.7% [7.9 µM]	-45.8% [7.9 µM] (active)	13.5% [7.9 µM]	17.9% [7.9 µM]	-75.8% [7.9 µM] (active)	11.9% [7.9 µM]	-5.92% [7.9 µM] (active)	63.7% [7.9 µM]	-10.5% [7.9 µM] (active)	9.76% [7.9 µM] (active)	57.5% [7.9 µM]	19.6% [7.9 µM]	73.1% [7.9 µM]	9.35% [7.9 µM] (active)	4.01% [7.9 µM] (active)	–
CC(C)(C)c1ccc(OCCCCCCCN2CCNCC2)cc1	-22.1% (active)	6.93% (active)	51.8%	54.4%	12.9%	28.1%	43.9%	-77.8% (active)	53%	103%	70%	58.8%	33.3%	105%	13.6%	–	17.8%	0.604% (active)	44.8%
COc1ccc2[nH]c(-c3ccc(Cl)cc3)cc(=O)c2c1	96.4%	96.3%	93.4%	96%	96.7%	88%	95.6%	100%	104%	96.3%	95.2%	93.6%	94.4%	93.4%	103%	93.2%	36.3%	99.2%	–
Cc1cc(Cl)nc(N(CCCNc2ccnc3cc(Cl)ccc23)Cc2ccco2)n1	18.3%	8.64% (active)	59.6%	31.5%	26.9%	5.4% (active)	-82.6% (active)	10.7%	16.1%	39.4%	24.1%	26.6%	10.9%	41.7%	28.4%	38.1%	20.6%	-1.04% (active)	–
Cc1cc(N(CCCNc2ccnc3cc(Cl)ccc23)Cc2ccco2)nc(N2CCOCC2)n1	54.9%	34.9%	73.5%	78.1%	84%	62.2%	54.5%	66%	77.6%	93.2%	67.6%	67.4%	46.8%	110%	95.3%	59.1%	69.2%	63.7%	–
Brc1ccc2c(c1)c(-c1nc(-c3c[nH]c4ncccc34)cs1)cn2CCCN1CCCCC1	-80% (active)	-87.2% (active)	67.6%	-68.3% (active)	-84.2% (active)	2.12% (active)	-59.5% (active)	-93.5% (active)	-84.8% (active)	36.8%	50.1%	25.3%	-52% (active)	76.2%	-23.7% (active)	77%	-35.5% (active)	-44.6% (active)	–
c1cnc2[nH]cc(-c3csc(-c4cn(CCCN5CCCCC5)c5ccccc45)n3)c2c1	4.45% (active)	-55.8% (active)	60.2%	39.2%	10.4%	34.9%	-80.1% (active)	-67.6% (active)	-68.4% (active)	93.7%	65.8%	63.4%	43.8%	115%	60.2%	83.8%	6.17% (active)	-10.6% (active)	–
COc1ccc(-c2nc3c(c(C)nn3-c3ccc(F)cc3)c(=O)[nH]2)cc1	83%	58.6%	11.1%	75%	44%	78.1%	79.1%	75.2%	96.8%	92.3%	81.6%	56.9%	52.1%	65.8%	6.33% (active)	70.8%	86.9%	98.1%	–
CCN1CCN(c2nc(C)cc(N(CCCNc3ccnc4cc(Cl)ccc34)Cc3ccco3)n2)CC1	17.9%	11.4%	66.8%	73.1%	42.2%	53.9%	-37.8% (active)	9.87% (active)	-63.7% (active)	75.1%	63.1%	50.6%	33.1%	108%	30.2%	78.1%	42%	43.5%	–
CCCCC[C@H]1CC=C2C(=O)C=C[C@@H]2CC=CCCCC(=O)O[C@@H](CCCCC)CC=C2C(=O)C=C[C@@H]2CC=CCCCC(=O)O[C@@H](CCCCC)CC=C2C(=O)C=C[C@@H]2CC=CCCCC(=O)O1	7.88% [8.75 µM] (active)	-12.4% [8.75 µM] (active)	48.7% [8.75 µM]	9.32% [8.75 µM] (active)	-49.4% [8.75 µM] (active)	-15.7% [8.75 µM] (active)	-76.7% [8.75 µM] (active)	-87.5% [8.75 µM] (active)	-48.7% [8.75 µM] (active)	-38.4% [8.75 µM] (active)	22.4% [8.75 µM]	-10.5% [8.75 µM] (active)	-96.7% [8.75 µM] (active)	31.6% [8.75 µM]	-11.6% [8.75 µM] (active)	-13.8% [8.75 µM] (active)	7.92% [8.75 µM] (active)	3.57% [8.75 µM] (active)	–
